{"source": "PubChem BioAssay AID449762", "about": "(Southern Research Specialized Biocontainment Screening …, 2010)", "note": "Hit rate of the full screen: of about 330,000 compounds, about 1,900 (0.58%) were called active. Inconclusive results (about 4%) are left out. A selection follows. Potency and affinity values are given separately. Values without a mark were called inactive. Cut-off read from the data, not from the text of the source: inconclusive = inhibition above about 70% without an active follow-up result; inactive = below that.", "data": [{"assay": "M. tuberculosis growth inhibition, HTS (AID 449762);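 note: bacterial growth assessed after seven days of incubation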", "details": "M. tuberculosis H37Rv growth inhibition, 7H9 media; at 25 µM; stronger effect = higher value", "units": {"inhibition": "%"}, "values": [{"smiles": "CCOC(=O)c1cc(-c2ccc(N3CCOCC3)cc2)nn1-c1ccccc1C(=O)O", "inhibition": -2.68}, {"smiles": "CCOC(=O)c1cc(-c2ccc(N3CCOCC3)cc2)nn1-c1ccc(F)cc1F", "inhibition": 30.5}, {"smiles": "COc1ccccc1N1CCN(c2nnc(-c3ccc(F)cc3)c3ccccc23)CC1", "inhibition": -0.63}, {"smiles": "COc1cc(C(=O)N/C(=C\\c2cn(S(=O)(=O)N(C)C)c3ccccc23)C(=O)N2CCCC2)cc(OC)c1OC", "inhibition": 7.41}, {"smiles": "COc1cc(/C=N/n2cc(-c3ccccc3)[nH]c2=S)cc(OC)c1O", "inhibition": -4.41}, {"smiles": "Cc1ccc(-n2cnc3scc(-c4cccs4)c3c2=O)cc1", "inhibition": 9.75}, {"smiles": "O=c1cc(-c2ccccc2)oc2ccccc12", "inhibition": -7.12}, {"smiles": "O=c1cc(/C=C/c2ccccc2)oc2c1ccc1ccccc12", "inhibition": -0.73}, {"smiles": "CN1CCCN(C(=O)c2cc(-c3ccc(Cl)c(Cl)c3Cl)nc3ccccc23)CC1", "inhibition": 5.52}, {"smiles": "CCOCCCNC(=O)C(NC(=O)Cc1cccs1)c1ccc(OC)cc1", "note": "(stereo not drawn)", "inhibition": 3.59}, {"smiles": "CCOC(=O)c1sc(C)c2c(=O)n(CC)nnc12", "inhibition": -7.87}, {"smiles": "CCOC(=O)c1sc(C)c2c(=O)n(CCc3ccccc3)nnc12", "inhibition": -10.6}, {"smiles": "COC(=O)C1=C(C)N(CCCC(=O)O)C(=O)NC1c1ccc(Br)cc1", "note": "(stereo not drawn)", "inhibition": 2.77}, {"smiles": "COCCn1cc(C(=S)N2CCCCC2)c2ccccc21", "inhibition": 5.15}, {"smiles": "CCOc1ccc(NS(=O)(=O)c2ccc(C(=O)NCCN3CCOCC3)cc2)cc1", "inhibition": -3.65}, {"smiles": "NC(=S)N/N=C/c1ccc(-c2cc(Cl)cc(Cl)c2)o1", "inhibition": -4.69}, {"smiles": "CCNC(=S)N/N=C/c1ccc(-c2ccccc2)o1", "inhibition": -5.23}, {"smiles": "CC(=O)N1CCN(C(=O)C(Cc2ccccc2)NC(=O)c2ccccc2)CC1", "note": "(stereo not drawn)", "inhibition": -1.96}, {"smiles": "COc1cc(CSC)nc(-c2ccccc2)n1", "inhibition": -6.71}, {"smiles": "CC1(O)CC(c2ccc(Cl)cc2)=NN1C(=O)c1ccc(Cl)cc1", "note": "(stereo not drawn)", "inhibition": 47.7}, {"smiles": "CC(=O)N1N=C(c2ccc(Cl)cc2)CC1c1ccc([N+](=O)[O-])cc1", "note": "(stereo not drawn)", "inhibition": -2.62}, {"smiles": "CC(=O)Nc1ccc(NC(=O)CCn2c(=S)oc3ccccc32)cc1", "inhibition": 0.4}, {"smiles": "Cc1cccc(C)c1NC(=S)N(Cc1ccccc1)Cc1cccnc1", "inhibition": -3.48}, {"smiles": "O=C(O)[C@@H]1[C@@H]2C[C@@H]2CN1c1ncccc1[N+](=O)[O-]", "inhibition": -3.12}, {"smiles": "CN1C(=O)N(C)c2ccc(Br)c3cccc1c23", "inhibition": -5.58}, {"smiles": "CN1C(=O)N(C)c2cccc3cccc1c23", "inhibition": 7.44}, {"smiles": "O=C(c1cc2c(=O)n3ccccc3nc2s1)N1CCN(c2cccc(Cl)c2)CC1", "inhibition": 5.56}, {"smiles": "CC(=O)c1nn(-c2ccccc2)cc1C(=O)c1ccc(C)cc1", "inhibition": 2.07}, {"smiles": "COc1ccc2oc(-c3ccc(C)c(NC(=O)CSc4ccc(Cl)cc4)c3)nc2c1", "inhibition": -3.67}, {"smiles": "Cc1ccc(/C=C2\\SC(=S)N(CCC(=O)NNC(=O)c3ccc(O)cc3)C2=O)cc1", "inhibition": 3.42}, {"smiles": "Cc1ccccc1C1=N/C(=C/c2cccs2)C(=O)O1", "inhibition": 61}, {"smiles": "Cc1cccc(C2=N/C(=C\\c3cccnc3)C(=O)O2)c1", "inhibition": -3.98}, {"smiles": "CCOC(=O)N=Nc1c(O)n(CC(=O)OC)c2ccccc12", "inhibition": -0.16}, {"smiles": "CCCSc1nc2c(cnn2-c2ccc(Cl)cc2)c(=O)[nH]1", "inhibition": 6.95}, {"smiles": "O=C(NNC(=O)c1cc(S(=O)(=O)N2CCOCC2)c(Cl)cc1Cl)c1ccccc1F", "inhibition": 0.47}, {"smiles": "Cc1nn(Cc2ccccc2)c(C)c1C(=O)OCC(=O)Nc1cc(S(C)(=O)=O)ccc1Cl", "inhibition": 6.17}, {"smiles": "O=C(Nc1ccccc1Cl)N1CCN(c2ccc3nnc(-c4ccc(F)cc4)n3n2)CC1", "inhibition": 22.4}, {"smiles": "O=C(Nc1ccc(F)cc1)N1CCN(c2ccc3nnc(-c4ccc(F)cc4)n3n2)CC1", "inhibition": -4.53}, {"smiles": "CC1=C(C(=O)NC(C)c2ccccc2)C2(CCC(C)CC2)OC1=O", "note": "(stereo not drawn)", "inhibition": -6.81}, {"smiles": "Cc1cc(/C=C(\\C#N)C(=O)NCc2ccccc2)cc(C)c1O", "inhibition": -9.9}, {"smiles": "CCOc1cc(CNCc2ccc3c(c2)OCO3)ccc1OC", "inhibition": -2.37}, {"smiles": "COc1ccc(CCNC(=O)CSc2ncc(C(=O)Nc3ccccc3)c(=O)n2C)cc1", "inhibition": -4.13}, {"smiles": "Cc1cccc(NC(=S)N(CCCN2CCCC2)Cc2cccn2Cc2ccc(Cl)cc2)c1", "inhibition": 42.3}, {"smiles": "COc1cccc(NC(=S)N(CCCN2CCCC2)Cc2cccn2Cc2ccc(Cl)cc2)c1", "inhibition": 6.09}, {"smiles": "CN(C)N1C(=O)/C(=C/c2ccco2)SC1=Nc1ccccc1", "inhibition": -2.31}, {"smiles": "ClC1(CNc2ccccc2)CCN(Cc2ccccc2)CC1", "inhibition": -3.08}, {"smiles": "OC1(c2ccccc2)CCN(Cc2ccccc2)CC1", "inhibition": -0.23}, {"smiles": "CCOC(=O)N1CCC2(CC1)C(C#N)=C(N)OC1=C2C(=O)CC(C)C1", "note": "(stereo not drawn)", "inhibition": -8.64}, {"smiles": "COc1ccc(NC(=O)CSc2nc3ccccc3c(=O)[nH]2)cc1S(N)(=O)=O", "inhibition": -3.14}, {"smiles": "CC(=O)Nc1ccc(-c2csc(N/N=C\\c3ccncc3)n2)cc1", "inhibition": 6.44}, {"smiles": "C(=N\\Nc1nc(-c2ccccc2)cs1)/c1cccs1", "inhibition": 28.8}, {"smiles": "CC(CNC(=O)CN1C(=O)NC2(CCCCC2)C1=O)c1ccccc1", "note": "(stereo not drawn)", "inhibition": -3.97}, {"smiles": "COC(=O)c1nnn(CC(=O)NC(=O)Nc2ccccc2)c1C(=O)OC", "inhibition": -6.63}, {"smiles": "COc1ccc(C(=O)Nc2ccc3c(c2)C(=O)c2ccccc2C3=O)cc1OC", "inhibition": 4.14}, {"smiles": "O=C1c2ccccc2C(=O)c2c1oc(C(F)(F)F)c2C(=O)c1ccccc1", "inhibition": 9.23}, {"smiles": "CC(C)(C)c1ccc(C(=O)NCC(=O)OCC(=O)N2CCN(S(=O)(=O)c3ccc(Cl)cc3)CC2)cc1", "inhibition": 8.58}, {"smiles": "Cc1ccc(S(=O)(=O)NCc2ccc(C(=O)NCCCN3CCN(C)CC3)cc2)cc1", "inhibition": -4.79}, {"smiles": "CC(=O)Nc1ccc(S(=O)(=O)NCc2ccc(C(=O)NCCCN3CCC(C)CC3)cc2)cc1", "inhibition": 2.04}]}]}
